A selection: hits, their analogues and other compounds. The true share with any hit is near 18%.
CtBP-E1A blk: qHTS Assay for Inhibitors of the CtBP/E1A Interaction | CtBP / adenovirus E1A interaction (AlphaScreen) | AlphaScreen GST-E1A/His-CtBP binding, 1536-well; hits give low values | activity change, % (test concentration not listed) | 340,000 compounds, 0.49% hits | AID 651724, 2012; in the data active means activity change below about -65%; inconclusive means mostly about -30% to -63%
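Steps: dispense buffer (Tris pH 8.0, NaCl 300 mM, TCEP 1 mM, BSA, Tween 20); add 5X protein mix (GST-E1A, His-CtBP, 125 nM each); pin 23 nL compound; 2 h at 37 °C, dark; add 5X beads (50 ug/mL); 1 h; read.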
Six1-Eya2 inh: qHTS Assay for Inhibitors of the Six1/Eya2 Interaction; Homeobox protein SIX1 (Homo sapiens) + Protein phosphatase EYA2 (Homo sapiens), …; AlphaScreen GST-Six1/His-Eya2 binding, biochemical; hits give low values; activity change, % (test concentration not listed); 360,000 compounds, 0.56% hits; in the data active means activity change below about -65%; inconclusive means mostly about -30% to -63%
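AlphaScreen luminescence read after one hour at 37 °C in darkness. Pin-transferred compounds met GST-Six1 and His-Eya2 protein (5X stock 250 nM/500 nM) plus glutathione donor and Ni-chelate acceptor beads (5X, 50 ug/mL).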
TDP1 block: qHTS Assay for Inhibitors of Tyrosyl-DNA Phosphodiesterase (TDP1). Tyrosyl-DNA phosphodiesterase 1 (Homo sapiens), Q9NUW8. Potency, µM (doses to about 130 µM), for inactives: top-dose activity change, negative = inhibition, actives largely listed as inhibitors. 350,000 compounds, 0.28% hits. recombinant TDP1, AlphaScreen DNA substrate cleavage; further: potency means the concentration at half of the fitted maximal effect; nearly all actives have a fitted effect of over 40% in size
Target sequence (Q9NUW8 whole entry, looked up): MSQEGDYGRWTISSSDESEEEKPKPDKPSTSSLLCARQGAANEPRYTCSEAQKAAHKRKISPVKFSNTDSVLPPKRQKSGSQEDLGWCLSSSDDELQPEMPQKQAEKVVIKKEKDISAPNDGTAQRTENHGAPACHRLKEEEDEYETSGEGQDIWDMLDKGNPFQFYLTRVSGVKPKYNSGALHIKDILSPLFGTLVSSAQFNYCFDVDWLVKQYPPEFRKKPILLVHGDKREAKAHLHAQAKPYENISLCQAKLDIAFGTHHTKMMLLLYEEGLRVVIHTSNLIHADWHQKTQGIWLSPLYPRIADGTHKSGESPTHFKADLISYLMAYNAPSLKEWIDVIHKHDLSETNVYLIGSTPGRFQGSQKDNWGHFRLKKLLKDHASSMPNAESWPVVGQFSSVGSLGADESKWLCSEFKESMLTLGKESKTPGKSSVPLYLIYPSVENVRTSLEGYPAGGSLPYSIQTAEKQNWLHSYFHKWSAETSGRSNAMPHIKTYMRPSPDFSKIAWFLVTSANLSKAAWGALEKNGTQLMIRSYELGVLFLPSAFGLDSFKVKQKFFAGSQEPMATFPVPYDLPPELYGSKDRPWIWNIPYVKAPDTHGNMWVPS
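Compounds were preincubated with Tdp1 (1 nM final) for 15 min at room temperature before substrate (15 nM final) started a 5 min reaction; beads (10 ug/ml final) were then added for 10 min before AlphaScreen detection.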
IL-1B inflam inh: qHTS for Inhibitors of Inflammasome Signaling: IL-1-beta AlphaLISA Primary Screen | 360,000 compounds, 4.7% hits | activity change, % at 57.5 µM | THP-1 LPS/ATP IL-1B secretion, AlphaLISA, 16 h; hits give low values; in the data active means activity change below about -50%; inconclusive means mostly about -30% to -49%
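THP-1 cells pretreated 1 hr with compounds (up to 57.5 uM final), then stimulated with LPS (250 ng/mL final) plus ATP (1.25 mM final); secreted IL-1B measured by AlphaLISA after 16 hr, decreased signal indicating inhibition.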
TDP1 cell noCPT: qHTS for Inhibitors of human tyrosyl-DNA phosphodiesterase 1 (TDP1): qHTS in cells in absence of CPT; Potency, µM (doses to about 46.2 µM), inactives show top-dose activity change, negative = growth inhibition, usual class: inhibitors; DT40 Tdp1-/- hTDP1 cells, no CPT, ATP luminescence, 48 h; 420,000 compounds, 15% hits; further: potency means the concentration at half of the fitted maximal effect; nearly all actives have a fitted effect of over 55% in size
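Chicken DT40 Tdp1-/- cells stably complemented with human TDP1 were seeded at 400 cells/well with DMSO in place of 20 nM camptothecin. After compound pinning, cells grew at least 48 hr at 37 °C; viability read by CellTiter-Glo luminescence.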
TDP1 cell CPT: qHTS for Inhibitors of human tyrosyl-DNA phosphodiesterase 1 (TDP1): qHTS in cells in presence of CPT. Potency, µM (doses to about 46.2 µM), for inactives: top-dose activity change, negative = growth inhibition, hits mostly inhibitors. 420,000 compounds, 12% hits. chicken DT40 Tdp1-/-;hTDP1 cells + 20 nM CPT, ATP luminescence, 48 h; further: potency means the concentration at half of the fitted maximal effect; nearly all actives have a fitted effect of over 55% in size
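Cell growth measured by CellTiter-Glo luminescence after a minimum 48 h, 37 C compound exposure with 20 nM CPT in Tdp1-knockout DT40 cells stably expressing hTDP1, seeded 400/well; qHTS titration format.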
Starred values were filed as active, the others as inactive; ? = inconclusive; · = no result given; [ ] = another dose, or the depositor's remark. Unless noted, the call rests on the fitted dose curve; in most records, active means well fitted curve in the direction sought with a large enough effect; inconclusive means small, poorly fitted or top-dose-only effect, or another doubt; inactive means no such curve, though single readings can be large; an effect the other way counts as inactive or inconclusive. On the % scale 0 is the no-effect control and ±100 the full control effect.

SMILES	CtBP-E1A blk	Six1-Eya2 inh	TDP1 block	IL-1B inflam inh	TDP1 cell noCPT	TDP1 cell CPT
COc1ccc(S(=O)(=O)N(Cc2cccs2)C2CCCC2)cc1	19	33	7%	-14	12µM*	18µM*
Cc1cccn2c(=O)nc(SCC(=O)NCc3ccccc3)nc12	10	-3	-3%	3	?	?
COc1ccc(NCc2nnc(SCC#N)n2-c2ccccc2OC)cc1	-1	9	2%	-8	16µM*	?
Cc1ccc(NCc2cccn2-c2nnc(N3CCC(C(=O)NCCc4ccccc4)CC3)s2)cc1	·	·	4%	·	?	?
COc1ccc(-c2cc(C(=O)N3CCCCCC3)c3ccccc3n2)c(OC)c1	-3	-8	-4%[56.1 µM]	?	12µM*	?
CN(C)C1CCN(CCCOc2ccc(-c3ccc(C#N)cc3)cc2)C1 (centres undefined)	·	·	14%	·	·	·
Cc1ccc(CN2C(=O)C(F)(F)Oc3ccccc32)cc1	28	30	·	16	1%	11%
O=C(COC(=O)c1cc(-c2ccc(Cl)s2)nc2ccccc12)NCc1ccco1	-9	-11	2%	-6	16µM*	18µM*
COc1ccccc1-c1cncnc1NCc1cccc(C)c1	·	·	·	·	21µM*	?
Fc1ccc(OCCCn2ccnc2)cc1	7	-4	·	-3	14%	-16%
COc1ccc(C(=O)N2N=C(c3cccc(OC)c3)CC2(O)C(F)(F)F)cc1 (centres undefined)	5	8	3%	?	23µM*	?
O=C(CN1Cc2ccccc2OC(c2ccccc2F)C1)NC(c1ccccn1)C(F)(F)F (centres undefined)	·	·	·	·	?	-5%[9.04 µM]
CC(C)(CN1CCN(Cc2ccccc2)CC1)NS(=O)(=O)c1ccc(Cl)cc1	·	-2	·	-25	18µM*	16µM*
O=C(c1cccc(Cl)c1)N1CCC2CC1c1cc(N3CCOCC3)ccc12 (centres undefined)	-2	-17	·	12	?	?
Cc1cc(C)cc(OCC(=O)NCC(c2ccc(Cl)cc2)N2CCCCC2)c1 (centres undefined)	·	·	3%	·	16µM*	21µM*
COC(=O)CNc1nc(-c2ccncc2)nc2ccccc12	2	0	4%	51	?	-12%
CCOC(=O)c1c(CSc2nc(C)cc(C)c2C#N)n(C)c2cc(Br)c(OC(C)=O)cc12	6	4	5%	58	26µM*	?
CC(=O)c1ccc(N2CCN(C(=O)COc3ccccc3F)CC2)c(F)c1	1	-2	2%	17	23µM*	?
Cc1cnc(C(=O)OCC(=O)Nc2ccccc2-c2ccccc2)cn1	3	-1	3%	-3	-9%	-21%
Cc1ccc(C2=NS(=O)(=O)N(C)C(C(=O)N(C)C3CCCCC3)=C2)cc1	-2	-16	·	-7	-21%	?
CNC(=O)c1ccc(NC(=O)C2CCN(c3ncnc4sc(C)c(C)c34)CC2)cc1	1	-21	3%	-16	?	?
CCOC(=O)Cn1nc(/C=C/c2ccc(C(C)C)cc2)ccc1=O	-4	7	-2%	-28	?	15µM*
CCOC(=O)C1CCN(C(=O)Cn2nc(CC)n3c(cc4sccc43)c2=O)CC1	·	·	-2%	·	18µM*	?
CCOc1ccc(CCNC(=O)COC(=O)c2cccc(OC)c2O)cc1OCC	-10	5	5%	-15	23%	4%
COc1ccc(CCN(C)CCCN2CC(c3ccccc3)CC2=O)cc1OC (centres undefined)	1	1	-1%	-6	6%	-25%
SMILES	CtBP-E1A blk	Six1-Eya2 inh	TDP1 block	IL-1B inflam inh	TDP1 cell noCPT	TDP1 cell CPT
CCC(=O)NC(=S)Nc1cccc(Cl)c1N1CCCCC1	5	-1	4%	52	11µM*	11µM*
CCOC(=O)C1=C(CSc2nc3c(cc2C#N)CN(C)CC3)OC(N)=C(C#N)C1c1ccccc1 (centres undefined)	-15	-12	4%	2	29µM*	?
CCOc1ccc(S(=O)(=O)NCc2cccnc2)cc1	1	-6	·	18	?	-16%
C(=N\Nc1nc(N2CCOCC2)nc(N2CCOCC2)n1)/c1ccncc1	1	20	3%	8	-18%	0%
O=C(/C=C/c1cccs1)Nc1cccnc1	-1	2	1%	0	-14%	-16%
COc1ccc(C(=O)C2CCCN(Cc3cccn3-c3nccs3)C2)cc1OC (centres undefined)	-5	7	·	-28	13µM*	18µM*
N#Cc1cccc(NC(=O)c2ccccc2C(=O)O)c1	2	7	0%	-12	-5%	-16%
COc1cccc(/C=N/NC(=O)C(=O)NCc2cccnc2)c1O	-92*	-89*	6%	34	?	?
O=C(NCCc1ccccc1)C1=COCCO1	2	-6	1%	13	-1%	-15%
O=C(Cc1ccccc1)NN=C1CCCC1	3	9	·	3	-1%	-7%
COc1ccc(/C=C2/CC/C(=C\c3ccc(OC)c(OC)c3OC)C2=O)c(OC)c1OC	-15	0	5%	-22	8.2µM*	?
CCCCSc1nc2sc3c(c2c(=O)n1-c1ccc(C)cc1)CCN(C)C3	6	-9	·	?	15µM*	16µM*
C=CCSc1nccc(-c2cc(Cl)sc2Cl)n1	-8	40	0%	27	0%	-10%

From PubChem
